In PubChem BioAssay AID1159580 (chemical genetic matrix, 2015):
The whole screen tested about 5,500 compounds, of which about 2,000 (36%) were called active. Not shown: some 18% with an inconclusive outcome. No stated cut-off is given here; in the data, active means normalized growth mostly below about 0.91 (no sharp cut-off); inconclusive means no clear call, values can overlap the other calls; inactive means mostly above about 0.92. This is one part of the list.

Assay: chemical genetic growth profiling, strain panel (AID 1159580);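 further: tested at 20 µM; growth read once vehicle control cultures reached saturation at 30 °C; 1 = growth at the plate median or of vehicle wells; lower values mean less growth of the strain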
Conditions: growth OD

Measured: normalized growth

CCCCC1=NC2(CCCC2)C(=O)N1Cc1ccc(-c2ccccc2-c2nn[nH]n2)cc1
inactive: S. cerevisiae deletion strains, locus YKL009W, strain mrt4, hits give low values 0.952 | S. cerevisiae deletion strains, locus YKL068W, hits give low values 0.98 | S. cerevisiae deletion strains, locus YKL085W, strain MDH1 (second series), hits give low values 0.986 | S. cerevisiae deletion strains, locus YKL085W, strain MDH1, hits give low values 0.986 | S. cerevisiae deletion strains, locus YKL160W, strain elf1, hits give low values 1.01 | S. cerevisiae deletion strains, locus YKL190W, strain CNB1, hits give low values 0.986 | S. cerevisiae deletion strains, locus YKR001C, strain vps1, hits give low values 0.996 | S. cerevisiae deletion strains, locus YKR026C, strain gcn3, hits give low values 1.01 | S. cerevisiae deletion strains, locus YKR091W, strain srl3, hits give low values 1.02 | S. cerevisiae deletion strains, locus YLL001W, strain dnm1, hits give low values 1.01 | S. cerevisiae deletion strains, locus YLL026W, hits give low values 1.02 | S. cerevisiae deletion strains, locus YLL041C, strain sdh2, hits give low values 1.01 | S. cerevisiae deletion strains, locus YLR027C, strain aat2, hits give low values 0.999 | S. cerevisiae deletion strains, locus YLR039C, strain RIC1, hits give low values 0.969 | S. cerevisiae deletion strains, locus YLR058C, strain SHM2, hits give low values 0.964 | S. cerevisiae deletion strains, locus YLR102C, strain apc9, hits give low values 0.981 | S. cerevisiae deletion strains, locus YLR113W, strain HOG1, hits give low values 1.02 | S. cerevisiae deletion strains, locus YLR221C, strain rsa3, hits give low values 1.01 | S. cerevisiae deletion strains, locus YLR258W, strain gsy2, hits give low values 1.02 | S. cerevisiae deletion strains, locus YLR262C, strain YPT6 (second series), hits give low values 1.04 | S. cerevisiae deletion strains, locus YLR262C, strain YPT6, hits give low values 0.947 | S. cerevisiae deletion strains, locus YLR268W, strain sec22, hits give low values 1.09 | S. cerevisiae deletion strains, locus YLR320W, strain mms22, hits give low values 1.02 | S. cerevisiae deletion strains, locus YLR330W, strain CHS5, hits give low values 0.987 | S. cerevisiae deletion strains, locus YLR342W, strain FKS1 (second series), hits give low values 0.96 | S. cerevisiae deletion strains, locus YLR342W, strain FKS1, hits give low values 1.02 | S. cerevisiae deletion strains, locus YLR357W, strain rsc2, hits give low values 1.01 | S. cerevisiae deletion strains, locus YLR370C, strain arc18, hits give low values 1.01 | S. cerevisiae deletion strains, locus YLR371W, strain rom2, hits give low values 0.972 | S. cerevisiae deletion strains, locus YLR384C, strain iki3, hits give low values 1 | S. cerevisiae deletion strains, locus YLR418C, strain cdc73, hits give low values 0.993 | S. cerevisiae deletion strains, locus YML016C, strain PPZ1, hits give low values 0.984 | S. cerevisiae deletion strains, locus YML032C, strain rad52, hits give low values 1.02 | S. cerevisiae deletion strains, locus YML120C, strain ndi1, hits give low values 0.997 | S. cerevisiae deletion strains, locus YML124C, strain tub3, hits give low values 0.977 | S. cerevisiae deletion strains, locus YMR058W, strain fet3, hits give low values 1 | S. cerevisiae deletion strains, locus YMR078C, strain ctf18, hits give low values 0.991 | S. cerevisiae deletion strains, locus YMR125W, strain sto1, hits give low values 1.01 | S. cerevisiae deletion strains, locus YMR129W, hits give low values 1.01 | S. cerevisiae deletion strains, locus YMR205C, strain PFK2, hits give low values 1.03 | S. cerevisiae deletion strains, locus YMR223W, strain ubp8, hits give low values 0.957 | S. cerevisiae deletion strains, locus YMR231W, strain pep5, hits give low values 1.02 | S. cerevisiae deletion strains, locus YMR263W, strain SAP30, hits give low values 0.998 | S. cerevisiae deletion strains, locus YMR307W, strain GAS1, hits give low values 0.964 | S. cerevisiae deletion strains, locus YNL067W, strain RPL9B, hits give low values 1.04 | S. cerevisiae deletion strains, locus YNL071W, strain lat1, hits give low values 1 | S. cerevisiae deletion strains, locus YNL128W, strain TEP1, hits give low values 0.968 | S. cerevisiae deletion strains, locus YNL153C, strain GIM3, hits give low values 1.03 | S. cerevisiae deletion strains, locus YNL183C, strain NPR1, hits give low values 0.966 | S. cerevisiae deletion strains, locus YNL209W, strain ssb2, hits give low values 1.01 | S. cerevisiae deletion strains, locus YNL233W, strain BNI4, hits give low values 1.04 | S. cerevisiae deletion strains, locus YNL248C, strain rpa49, hits give low values 1.04 | S. cerevisiae deletion strains, locus YNL250W, strain rad50, hits give low values 0.978 | S. cerevisiae deletion strains, locus YNL271C, strain bni1, hits give low values 1 | S. cerevisiae deletion strains, locus YNL298W, strain CLA4, hits give low values 0.971 | S. cerevisiae deletion strains, locus YNL307C, strain MCK1, hits give low values 0.99 | S. cerevisiae deletion strains, locus YNL322C, strain KRE1 (second series), hits give low values 1.03 | S. cerevisiae deletion strains, locus YNL322C, strain KRE1, hits give low values 0.986 | S. cerevisiae deletion strains, locus YNR049C, strain mso1, hits give low values 1 | S. cerevisiae deletion strains, locus YNR052C, strain pop2, hits give low values 0.999 | S. cerevisiae deletion strains, locus YOL006C, strain TOP1, hits give low values 1.1 | S. cerevisiae deletion strains, locus YOL012C, strain htz1 0.917 | S. cerevisiae deletion strains, locus YOL147C, strain pex11, hits give low values 0.992 | S. cerevisiae deletion strains, locus YOR001W, strain rrp6, hits give low values 1.01 | S. cerevisiae deletion strains, locus YOR061W, strain CKA2, hits give low values 0.97 | S. cerevisiae deletion strains, locus YOR069W, strain VPS5, hits give low values 0.991 | S. cerevisiae deletion strains, locus YOR070C, strain gyp1, hits give low values 1.01 | S. cerevisiae deletion strains, locus YOR080W, strain dia2, hits give low values 1 | S. cerevisiae deletion strains, locus YOR083W, strain WHI5, hits give low values 1.03 | S. cerevisiae deletion strains, locus YOR106W, strain vam3, hits give low values 1.02 | S. cerevisiae deletion strains, locus YOR136W, strain idh2, hits give low values 0.967 | S. cerevisiae deletion strains, locus YOR144C, strain elg1, hits give low values 0.987 | S. cerevisiae deletion strains, locus YOR184W, strain ser1, hits give low values 0.979 | S. cerevisiae deletion strains, locus YOR231W, strain MKK1, hits give low values 0.981 | S. cerevisiae deletion strains, locus YOR265W, strain rbl2, hits give low values 1.01 | S. cerevisiae deletion strains, locus YOR270C, strain vph1, hits give low values 1.08 | S. cerevisiae deletion strains, locus YOR290C, strain snf2, hits give low values 1.01 | S. cerevisiae deletion strains, locus YOR316C, strain cot1, hits give low values 0.984 | S. cerevisiae deletion strains, locus YPL051W, strain arl3, hits give low values 0.984 | S. cerevisiae deletion strains, locus YPL055C, strain LGE1, hits give low values 0.959 | S. cerevisiae deletion strains, locus YPL078C, strain atp4, hits give low values 1.01 | S. cerevisiae deletion strains, locus YPL106C, strain sse1, hits give low values 1.01 | S. cerevisiae deletion strains, locus YPL240C, strain hsp82, hits give low values 1 | S. cerevisiae deletion strains, locus YPL241C, strain CIN2, hits give low values 0.99 | S. cerevisiae deletion strains, locus YPL256C, strain CLN2, hits give low values 0.985 | S. cerevisiae deletion strains, locus YPR119W, strain clb2, hits give low values 0.986 | S. cerevisiae deletion strains, locus YPR141C, strain kar3, hits give low values 0.971 | S. cerevisiae deletion strains, locus YPR163C, strain tif3, hits give low values 0.995 | S. cerevisiae deletion strains, locus YPR167C, strain met16, hits give low values 0.991 | S. cerevisiae deletion strains, strain wtn01, hits give low values 1.02 | S. cerevisiae strains, strain wild type, hits give low values 0.978
